{"source": "PubChem BioAssay AID1654", "about": "(Sanford-Burnham Center for Chemical Genomics, 2009)", "note": "About 1,500 (0.52%) of roughly 290,000 compounds were called active. Rule as the data show it: active = inhibition above about 50%; inactive = the rest. The sample as a whole holds a higher share of actives than the screen did.", "data": [{"biological_target": "Dual specificity protein phosphatase 3 (Homo sapiens) (UniProt P51452)", "sequence (P51452 whole entry, looked up)": "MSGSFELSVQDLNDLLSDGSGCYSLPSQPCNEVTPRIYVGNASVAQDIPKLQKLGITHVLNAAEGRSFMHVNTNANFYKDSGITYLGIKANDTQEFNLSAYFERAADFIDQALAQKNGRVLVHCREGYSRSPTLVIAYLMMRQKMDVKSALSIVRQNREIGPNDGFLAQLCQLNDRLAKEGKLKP", "test": "inhibition of human DUSP3 activity – biochemical, absorbance, uHTS, primary screen (AID 1654)", "conditions": "recombinant VHR phosphatase, pNPP absorbance, at 13.3 µM, active compounds read high", "values": [{"compound": "O=C(N1CCCCC1)N1CCN(C(=O)N2CCCCC2)CC1", "inhibition": "17.7% (inactive)"}, {"compound": "CCN(CC)c1ccc(/C=N/NC(=O)CNC(=O)c2cccnc2)cc1", "inhibition": "-4.7% (inactive)"}, {"compound": "Cc1ccc(S(=O)(=O)N2CCC(C(=O)N[C@@H](C)C(=O)NCc3ccccc3)CC2)cc1", "inhibition": "1.5% (inactive)"}, {"compound": "CC(=O)N1CCCc2cc(S(=O)(=O)N3CCCC(C(=O)NCc4ccc(Cl)cc4)C3)ccc21", "note": "(stereo not given)", "inhibition": "5.3% (inactive)"}, {"compound": "CN(C(=O)C1CCN(c2ncnc3c2nc2n3CCCCC2)CC1)C1CCCCC1", "inhibition": "21.1% (inactive)"}, {"compound": "CC1CCCCC1NC(=O)c1cn(C)c2ccc(S(=O)(=O)N3CCOCC3)cc2c1=O", "note": "(stereo not given)", "inhibition": "5.7% (inactive)"}, {"compound": "COc1cccc2cc(-c3cc(=O)oc4cc(C)c(O)cc34)oc12", "inhibition": "-16.6% (inactive)"}, {"compound": "NC(=O)N1CCc2ccccc21", "inhibition": "30.9% (inactive)"}, {"compound": "COc1cc(/C=C2\\C(=N)N3N=C(CC(=O)N4CCOCC4)SC3=NC2=O)cc(OC)c1OC", "inhibition": "-15.7% (inactive)"}, {"compound": "O=C(c1nnc(-c2ccc(Cl)cc2)o1)C1CCCC1", "inhibition": "51.3% (active)"}, {"compound": "COc1ccccc1N1CCC(N2CCN(CC(C)(C)C)C(CCO)C2)CC1", "note": "(stereo not given)", "inhibition": "59.1% (active)"}, {"compound": "COc1ccc2oc(=O)cc(CN3CCOCC3)c2c1", "inhibition": "-2.3% (inactive)"}, {"compound": "COc1cc2c(cc1OC)CN(C(=O)c1cc(S(=O)(=O)N3CCCCC3)ccc1Cl)CC2", "inhibition": "8.6% (inactive)"}, {"compound": "COC(=O)NNC1=CC(=O)CC(C)(C)C1", "inhibition": "1.2% (inactive)"}, {"compound": "CCOC(=O)c1ccc(NC(=O)c2nc[nH]c2C(=O)N[C@@H](CCCCNC(=O)OC(C)(C)C)C(=O)OC(C)(C)C)cc1", "inhibition": "3.3% (inactive)"}, {"compound": "COc1ccccc1OCCNC(=O)CCNC(=O)c1ccccc1Cl", "inhibition": "-2.5% (inactive)"}, {"compound": "COc1ccc(CN(C)C(=S)Nc2ccc(Cl)cc2Cl)cc1", "inhibition": "-0.1% (inactive)"}, {"compound": "CC(C)Oc1ccc(C(CC(=O)N2CCOCC2)C(C)C)cc1", "note": "(stereo not given)", "inhibition": "53% (active)"}, {"compound": "COC(=O)c1c(C)[nH]c(C(=O)/C=C/c2ccc(Cl)cc2)c1C", "inhibition": "-0.3% (inactive)"}, {"compound": "Cc1ccc(S(=O)(=O)N(CC(=O)Nc2cccnc2)c2ccc(Br)cc2)cc1", "inhibition": "-1.5% (inactive)"}, {"compound": "Cc1ccccc1NS(=O)(=O)CCCCC(Cl)(Cl)Cl", "inhibition": "15.4% (inactive)"}, {"compound": "CCn1nnnc1SCC(=O)c1ccc(C)cc1C", "inhibition": "8.9% (inactive)"}, {"compound": "CC1CCCCC1NC(=O)C1CCCN1S(=O)(=O)c1cccc2nsnc12", "note": "(stereo not given)", "inhibition": "16.6% (inactive)"}, {"compound": "CC(C)CC(=O)NC(=S)NNC(=O)c1cccc([N+](=O)[O-])c1", "inhibition": "-16.7% (inactive)"}, {"compound": "COc1cccc2cc(C(=O)NCc3ccc(C)cc3)c(=N)oc12", "inhibition": "53.5% (active)"}, {"compound": "CCc1nnc(NC(=O)c2sc3nc(C)cc(COC)c3c2N)s1", "inhibition": "3.9% (inactive)"}, {"compound": "Cc1cccc(C(=O)N2CCCC(Nc3ccc(C(C)C)cc3)C2)n1", "note": "(stereo not given)", "inhibition": "10.8% (inactive)"}, {"compound": "CCCCOP(=O)(c1ccc(N(C)C)cc1)C(O)c1cc(OC)ccc1OC", "note": "(stereo not given)", "inhibition": "6.1% (inactive)"}, {"compound": "CC(=O)Nc1ccc(Nc2ncnc3c2nnn3Cc2ccccc2Cl)cc1", "inhibition": "52% (active)"}, {"compound": "COc1ccc(-c2cc(C(=O)n3cnc4ccccc43)c3ccccc3n2)cc1", "inhibition": "51.6% (active)"}, {"compound": "Cc1ccc(C(NC(=O)N2CCCC2)C(Cl)(Cl)Cl)cc1F", "note": "(stereo not given)", "inhibition": "51.3% (active)"}, {"compound": "Cc1cc(NC(=O)[C@H](C)NC(=O)c2ccco2)ccc1Br", "inhibition": "10% (inactive)"}, {"compound": "CCN1CCN(C2CCCCC2NS(=O)(=O)c2ccc(Cl)cc2)CC1", "note": "(stereo not given)", "inhibition": "11.4% (inactive)"}, {"compound": "O=c1[nH]cnc2c1c(-c1ccccc1)cn2-c1ccc(F)cc1", "inhibition": "-6.9% (inactive)"}, {"compound": "CN(C(=O)COC(=O)CNC(=O)C12CC3CC(CC(C3)C1)C2)c1ccccc1", "inhibition": "14.5% (inactive)"}, {"compound": "O=c1c2c(-c3ccccc3)ccnc2[nH]n1-c1ccccc1", "inhibition": "55.5% (active)"}, {"compound": "Cc1ccc(C)c(S(=O)(=O)Nc2cc(C)on2)c1", "inhibition": "16.3% (inactive)"}, {"compound": "O=C(O)C1=NN(c2c(F)c(F)cc(F)c2F)C(=O)CC1", "inhibition": "-11.9% (inactive)"}, {"compound": "COc1cccc(CNCc2ccc3c(c2)OCO3)c1", "inhibition": "3.6% (inactive)"}, {"compound": "CCOc1ccc(CN2CCN(CCCc3ccccc3)C(CCO)C2)cc1", "note": "(stereo not given)", "inhibition": "8.1% (inactive)"}]}]}
